Results as given in PubChem BioAssay AID1259311 (ICCB-Longwood Screening Facility, Harvard Medical School, 2017).
Values joined by “and” are separate entries in the source; they are usually repeats but may differ in a detail not shown here. Identical values can stand only once. In all, about 330,000 compounds went through this assay and about 1,100 (0.33%) were called active. Cut-off read from the data, not from the text of the source: active = inhibition above about 85%; inactive = the rest. Only a selection was taken, and actives are over-represented in it overall. A structure can be active in one record and inactive in another.

experiment: growth inhibition of S. aureus RN4220, primary screen, OD600 (AID 1259311); conditions: OD600, 16 h, stronger effect = higher value;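 note: plate controls were untreated cells for no effect and reference antibiotic for full effect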

| Compound | inhibition |
| --- | --- |
| CCCCC1CC1C(NC(=O)c1ccccc1)c1ccccc1C(F)(F)F (centres undefined) | 9.97% (inactive) |
| Cc1cc(C(=O)CCl)c(C)n1CC1COc2ccccc2O1 (centres undefined) | 93.5% (active) |
| NC(=O)C1CCN(C(=O)COc2cccc3cccnc23)CC1 | -6.77% (inactive) |
| CC1=NOC(=O)C1=Cc1ccc(-c2ccc(Cl)c(C(=O)O)c2)o1 | 3.22% (inactive) |
| CC(=NNC(=O)CNc1ccccc1)c1ccccc1 | 0.316% (inactive) |
| S=c1[nH]nc(C2CCCCC2)n1N=C/C=C/c1ccccc1 | 3.47% (inactive) |
| CON=Cc1ccc(N2CCOCC2)c([N+](=O)[O-])c1 | 6.02% (inactive) |
| CN(C)c1ccc(C(=NO)C(F)(F)F)cc1 | 19.2% (inactive) |
| CC(N)=C(C#N)C(=O)CSc1ccccc1F | 5.44% (inactive) |
| CC(=NN=C(c1ccccc1)c1ccccc1)c1ccco1 | 7.82% (inactive) |
| Cc1cc(=O)n2[nH]c(-c3cccc(Cl)c3)cc2n1 | 0.714% (inactive) |
| COc1ccccc1C=NNC(=O)CO | 5.18% (inactive) |
| COc1ccc(CN(Cc2ccc(OC)cc2)C(=O)c2cccs2)cc1 | 6.45% (inactive) |
| COc1ccc2c(c1)SC(C)CC2=O (centres undefined) | -12.2% (inactive) |
| O=C(Nc1ccccc1)Oc1cccc2cccnc12 | 94.9% (active) |
| CN1CCN(N=Cc2nc(-c3ccccc3Cl)n3ccccc23)CC1 | 7.72% (inactive) |
| COc1cc(C(=O)NN=Cc2cn(Cc3cccc(F)c3)c3ccccc23)ccc1O | -2.54% (inactive) |
| O=C(Nc1nnc(C2COc3ccccc3O2)o1)c1ccc(F)cc1 (centres undefined) | 98.2% (active) |
| CCN1CC2C3C(=O)N(Cc4ccccc4)C(=O)C3[C@](C)(C1=O)N2C(=O)c1ccc(C)cc1 (some centres undefined) | 3.51% (inactive) |
| CC(C)(C)Cc1nnc(NC(=O)c2cc(-c3ccccc3)nc3ccccc23)s1 | -1.74% (inactive) |

| Compound | inhibition |
| --- | --- |
| CCOC(=O)C1C2COc3ccc(Br)cc3C2N2C(=O)N(c3ccc(C(F)(F)F)cc3)C(=O)[C@@]12C (some centres undefined) | -6.79% (inactive) |
| CN1CCN(CCC(=O)NN=Cc2cc([N+](=O)[O-])ccc2O)CC1 | 88.7% (active) |
| O=C(O)C(c1ccccc1)N1C(=O)/C(=C\c2ccc(-c3cccc(Cl)c3)o2)SC1=S (centres undefined) | 95.5% (active) |
| O=C(Nn1cnnc1)c1ccc([N+](=O)[O-])cc1 | 4.07% (inactive) |
| OCCC1CC(O)C(O)[C@@]2(CCCc3ccccc3O2)O1 (some centres undefined) | -1.69% (inactive) and 51.2% (inactive) and 98.7% (active) |
| COC(=O)[C@@]12CCCCN1C(c1ccc(-c3ccc4c(c3)OCO4)cc1)C1C(=O)N(C)C(=O)C12 (some centres undefined) | -2.68% (inactive) |
| Cc1cc(Cl)ccc1OCCCC(=O)NN=Cc1cccc([N+](=O)[O-])c1 | -5.47% (inactive) |
| COc1ccc(CCN2C(=O)CSC2=NNC(=O)c2cccs2)cc1OC | 2.01% (inactive) |
| Cc1cc(C)cc(C(=O)NC2C(=O)N3C(C(=O)O)=C(CSc4nnc(C)s4)CSC23)c1 (centres undefined) | 99.5% (active) |
| Cc1cc(C(=O)NN=Cc2cc(Cl)cc([N+](=O)[O-])c2O)n[nH]1 | 7.38% (inactive) |
| c1ccc(C(c2ccccc2)N2CCN(Cc3nnnn3C3CCCCC3)CC2)cc1 | -1.54% (inactive) |
| O=C(NN=Cc1c[nH]c2ccccc12)c1ccc(O)c(O)c1 | -0.918% (inactive) |
| Cc1nnc(SCC(=O)Nn2cnnc2)s1 | 2.92% (inactive) |
| Cc1ccc(NC(=O)CN2C(=O)SC(=Cc3cccn3-c3cccc(C(=O)O)c3)C2=O)cc1C | 8.73% (inactive) |
| O=C(O)CC1(CC(=O)Nc2cccc(C(F)(F)F)c2)CCCC1 | 3.93% (inactive) |
| COC(=O)C1=C(c2cccc(OC)c2OC)CC2CCC1N2C(=O)NCCNC(C)=O (centres undefined) | 2.83% (inactive) |
| CCCCNC(=O)CC1S/C(=N/N=Cc2ccc(OC)cc2)NC1=O (centres undefined) | 10.5% (inactive) |
| Cc1c(CCOC(=O)c2cc([N+](=O)[O-])ccc2Cl)sc[n+]1CCCCS(=O)(=O)[O-] | -3.66% (inactive) |
| CC(NC(=O)c1nc[nH]c1C(=O)NC(C)c1ccccc1)C(=O)OCc1ccccc1 (centres undefined) | 6.68% (inactive) |
| O=C(/C=C/c1ccc([N+](=O)[O-])o1)NNC(=O)c1ccc(F)cc1 | 99.6% (active) |

| Compound | inhibition |
| --- | --- |
| Cc1cccc(OCC(=O)NC2CC(C)(C)NC(C)(C)C2)c1 | -1.7% (inactive) |
| Cn1c(SCC(=O)NN=Cc2ccc([N+](=O)[O-])s2)nnc1-c1ccccc1 | 94.9% (active) |
| CCCn1c(=O)c(C(=O)Nc2cc(C)ccn2)c(O)c2ccccc21 | 8.88% (inactive) |
| O=C(CCl)N(Cc1cccc([N+](=O)[O-])c1)c1cccc(Cl)c1 | 94.9% (active) |
| O=C(NN=Cc1ccc(OC(F)F)cc1OC(F)F)c1ccc(Br)cc1 | 3.44% (inactive) |
| CC(=O)NN=C(C)CC(=O)Nc1ccc2c(c1)OCCO2 | 1.21% (inactive) |
| Cc1cc(NC(=O)COc2ccc([N+](=O)[O-])cc2)no1 | -0.977% (inactive) |
| OCCC1CC(O)C(O)[C@]2(Cc3ccccc3O2)O1 (some centres undefined) | 1.1% (inactive) and -0.123% (inactive) and 7.32% (inactive) |
| CCCn1c(=O)c(-c2ccccc2)c(O)c2ccccc21 | 4.44% (inactive) |
| COc1ccccc1NC(=O)c1ccc2nc(N3C(=O)CCC3=O)sc2c1 | 2.05% (inactive) |
| C#C[C@]1(O)CCC2C3CCC4=Cc5nc6nc7ccccc7n6cc5C[C@]4(C)C3CC[C@@]21C (some centres undefined) | -13.8% (inactive) |
| COc1ccc(C=NNc2ccc([N+](=O)[O-])cc2S(=O)(=O)N2CCN(C)CC2)cc1 | -2.66% (inactive) |
| CCCCCCCCCCCCn1ccc(=N)cc1 | 101% (active) |
| Cc1ccc(S(=O)(=O)N(Cc2cccc([N+](=O)[O-])c2)C(=O)N2CCN(C)CC2)cc1 | 2.8% (inactive) |
| Cc1ccc(C=NNC(=O)Cc2cccn2C)cc1 | 1.44% (inactive) |
| O=C(NN=Cc1cc([N+](=O)[O-])ccc1O)C12CC3CC(CC(C3)C1)C2 | 63.4% (inactive) |
| COc1ccc(C(C)=NOCC(=O)N2CC3(C)CC2CC(C)(C)C3)cc1 (centres undefined) | 4.12% (inactive) |
| CC1CN(C(=S)Nc2ccccc2F)CC(C)O1 (centres undefined) | -2.44% (inactive) |
| COC(=O)c1cc(OC)ccc1-c1ccc(OC)cc1 | -2.37% (inactive) |
